Compound activity (PubChem)
A selection: hits, their analogues and other compounds. The true share with any hit is near 19%.
DT40 TDP1 no CPT = qHTS for Inhibitors of human tyrosyl-DNA phosphodiesterase 1 (TDP1): qHTS in cells in absence of CPT | DT40 Tdp1-/- hTDP1 cells, no CPT, ATP luminescence, 48 h | Potency, µM (doses to about 46.2 µM), for inactives: top-dose activity change, negative = growth inhibition, hits mostly inhibitors | actives 15% (n = 420,000) | AID 686978, 2013; also: potency is read from the fitted curve at half-maximal effect; nearly all actives have a fitted effect of over 55% in size
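Seeded 400 DT40-hTDP1 cells/well (vehicle DMSO, no 20 nM CPT); pinned compounds; ≥48 hr at 37 °C; CellTiter-Glo luminescence as viability measure.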
DT40 TDP1 CPT = qHTS for Inhibitors of human tyrosyl-DNA phosphodiesterase 1 (TDP1): qHTS in cells in presence of CPT; chicken DT40 Tdp1-/-;hTDP1 cells + 20 nM CPT, ATP luminescence, 48 h; Potency, µM (doses to about 46.2 µM), without a hit: at the highest dose activity change, negative = growth inhibition, most hits filed as inhibitors; actives 12% (n = 420,000); also: potency is read from the fitted curve at half-maximal effect; nearly all actives have a fitted effect of over 55% in size
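Cell growth measured by CellTiter-Glo luminescence after a minimum 48 h, 37 C compound exposure with 20 nM CPT in Tdp1-knockout DT40 cells stably expressing hTDP1, seeded 400/well; qHTS titration format.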
ELG1 DNA repair = qHTS screen for small molecules that inhibit ELG1-dependent DNA repair in human embryonic kidney (HEK293T) cells expressing luciferase-tagged ELG1 | HEK293T ELG1-luciferase reporter, luminescence, 16 h; DNA damage induced by 5-fluorouridine | Potency, µM (top dose mostly 46.1 µM), for the others: at the highest dose activity change, negative = inhibition, most hits filed as inhibitors | actives 2.3% (n = 330,000); also: potency is read from the fitted curve at half-maximal effect; nearly all actives have a fitted effect of over 55% in size
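Luminescence from the luciferase reporter, measured 30 min after ONE-Glo reagent at room temperature, was the read-out. Beforehand, 2,000 cells per well were exposed for 16 hr at 37 °C to 5-fluorouridine together with compound or vehicle.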
Giardia kill = Small Molecules that selectively kill Giardia lamblia: qHTS. actives 0.15% (n = 340,000). activity change, % at 7.66 µM, hits read low. Giardia lamblia trophozoite viability; in the data active = activity change below about -80%; inconclusive = between about -30% and that limit;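 also: parasites exposed to compound for two days anaerobically before the ATP read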
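Giardia lamblia trophozoites (100 cells/well) were incubated with compounds for 48 h at 37 deg C under anaerobic conditions. Viability was read as ATP content by one-step luminescence after 15-30 min at room temperature.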
IL-1B inflam inh = qHTS for Inhibitors of Inflammasome Signaling: IL-1-beta AlphaLISA Primary Screen. THP-1 LPS/ATP IL-1B secretion, AlphaLISA, 16 h; hits give low values. activity change, % at 57.5 µM. actives 4.7% (n = 360,000); in the data active = activity change below about -50%; inconclusive = mostly about -30% to -49%
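THP-1 cells pretreated 1 hr with compounds (up to 57.5 uM final), then stimulated with LPS (250 ng/mL final) plus ATP (1.25 mM final); secreted IL-1B measured by AlphaLISA after 16 hr, decreased signal indicating inhibition.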
TDP1 inh = qHTS Assay for Inhibitors of Tyrosyl-DNA Phosphodiesterase (TDP1). Potency, µM (highest dose often 130 µM), for the others: at the top dose activity change, negative = inhibition, actives largely listed as inhibitors. AID 485290, 2010. actives 0.28% (n = 350,000). Tyrosyl-DNA phosphodiesterase 1 (Homo sapiens), Q9NUW8. recombinant TDP1, AlphaScreen DNA substrate cleavage; also: potency is read from the fitted curve at half-maximal effect; nearly all actives have a fitted effect of over 40% in size
Target sequence (Q9NUW8 whole entry, looked up): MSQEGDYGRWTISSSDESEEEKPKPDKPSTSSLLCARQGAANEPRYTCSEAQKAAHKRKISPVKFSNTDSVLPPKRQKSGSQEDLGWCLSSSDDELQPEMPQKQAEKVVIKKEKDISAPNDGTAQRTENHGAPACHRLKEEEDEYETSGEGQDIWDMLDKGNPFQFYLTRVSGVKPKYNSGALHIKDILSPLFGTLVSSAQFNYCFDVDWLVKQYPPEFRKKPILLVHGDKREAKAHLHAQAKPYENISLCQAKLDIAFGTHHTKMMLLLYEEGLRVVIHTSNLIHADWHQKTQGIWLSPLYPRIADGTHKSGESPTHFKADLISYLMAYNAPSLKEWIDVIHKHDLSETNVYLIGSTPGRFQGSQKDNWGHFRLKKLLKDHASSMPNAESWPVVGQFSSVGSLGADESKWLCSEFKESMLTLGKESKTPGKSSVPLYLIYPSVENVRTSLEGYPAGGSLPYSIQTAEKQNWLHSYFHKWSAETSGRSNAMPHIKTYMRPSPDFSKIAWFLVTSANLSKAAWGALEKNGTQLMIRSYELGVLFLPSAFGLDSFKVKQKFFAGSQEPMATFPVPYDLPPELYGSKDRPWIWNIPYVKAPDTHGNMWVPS
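Signal: AlphaScreen proximity between streptavidin donor and anti-FITC acceptor beads on intact substrate. Reaction: Tdp1 1 nM, substrate 15 nM final, 5 min RT after 15 min compound preincubation.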
Starred values were filed as active, the others as inactive; [ ] = another dose, or the depositor's remark. Unless noted, calls follow the shape of the dose curve; as a rule, active = well fitted curve in the direction sought with a large enough effect; inconclusive = small, poorly fitted or top-dose-only effect, or another doubt; inactive = no such curve, though single readings can be large; an effect the other way counts as inactive or inconclusive. % is scaled to controls: 0 for no effect and ±100 for the full control effect.

What do the screens show for `Cc1ccc(Cn2cc(CN3CC(N4CCN(CCO)CC4)CS3(=O)=O)nn2)cc1` (stereo not given)?
DT40 TDP1 no CPT: 0%; DT40 TDP1 CPT: -22%; IL-1B inflam inh: 42

What do the screens show for `COc1cccc(CNC(=O)C2CCCN(c3nnc(-n4c(C)ccc4C)s3)C2)c1` (stereo not given)?
DT40 TDP1 no CPT: inconclusive; DT40 TDP1 CPT: inconclusive; TDP1 inh: 8%

Results for Cc1cc(NS(=O)(=O)c2ccc(NC(=O)CCSc3ccc(F)cc3)cc2)nc(C)n1 ?
DT40 TDP1 no CPT: -22%; DT40 TDP1 CPT: -21%; ELG1 DNA repair: 0%; Giardia kill: 30; IL-1B inflam inh: 62; TDP1 inh: 4%

What do the screens show for `CCc1ccccc1Nc1nn2c(=O)c3ccc(C(=O)NCc4ccccc4OC)cc3nc2s1`?
DT40 TDP1 no CPT: inconclusive; DT40 TDP1 CPT: 12µM*; TDP1 inh: -14%

Results for CC(C)Cn1c2c(c(O)c(C(=O)Nc3nc4ccccc4s3)c1=O)CCCC2 ?
DT40 TDP1 no CPT: inconclusive; DT40 TDP1 CPT: inconclusive; ELG1 DNA repair: 12%; Giardia kill: 16; IL-1B inflam inh: 15; TDP1 inh: 2%

How did CCc1ccccc1NC(=O)CN1CCN(C(=O)CNC(=O)Cc2cccc3ccccc23)CC1 do in these assays?
DT40 TDP1 no CPT: inconclusive; DT40 TDP1 CPT: -17%; ELG1 DNA repair: inconclusive; Giardia kill: 5; IL-1B inflam inh: -10; TDP1 inh: 1%

Results for COc1ccc(-c2cn3c(n2)sc2cc(C(=O)NCCc4ccc(OC)cc4OC)ccc23)cc1 ?
DT40 TDP1 no CPT: 9.2µM*; DT40 TDP1 CPT: 7.3µM*; TDP1 inh: -3%

How did O=C(COc1ccccc1)N1CCN(c2ccc([N+](=O)[O-])c(N3CCCCC3)c2)CC1 do in these assays?
DT40 TDP1 no CPT: inconclusive; DT40 TDP1 CPT: inconclusive; ELG1 DNA repair: inconclusive; Giardia kill: -1; IL-1B inflam inh: -53*; TDP1 inh: 4%

Results for COc1ccc(C(=O)NNC(=O)c2ccc3ccccc3n2)cc1 ?
DT40 TDP1 no CPT: 4.1µM*; DT40 TDP1 CPT: 16µM*; ELG1 DNA repair: inconclusive; Giardia kill: 0; IL-1B inflam inh: -98*; TDP1 inh: -2%[56.1 µM]

How did CCc1cccc(NC(=O)C2CCCN2S(=O)(=O)c2ccc3c(c2)n(C)c(=O)c(=O)n3C)c1 (stereo not given) do in these assays?
DT40 TDP1 no CPT: -1%; DT40 TDP1 CPT: 4%; ELG1 DNA repair: 0%; Giardia kill: -5; IL-1B inflam inh: 6; TDP1 inh: -1%

What do the screens show for `CCOC(=O)c1ccc(NC(=O)Cn2nnc3ccccc32)cc1`?
DT40 TDP1 no CPT: 10µM*; DT40 TDP1 CPT: 23µM*; ELG1 DNA repair: inconclusive; Giardia kill: 4; IL-1B inflam inh: 15; TDP1 inh: 5%

What do the screens show for `COc1ccc(-n2nc([N+](=O)[O-])c(=NC3CCN(Cc4ccccc4)CC3)n2O)cc1`?
DT40 TDP1 no CPT: 15µM*; DT40 TDP1 CPT: 16µM*; ELG1 DNA repair: -14%; Giardia kill: -82*; IL-1B inflam inh: -5; TDP1 inh: 5%

Results for CN(C)S(=O)(=O)c1cccc(NC(=S)NCc2ccco2)c1 ?
DT40 TDP1 no CPT: -16%; DT40 TDP1 CPT: -3%; ELG1 DNA repair: inconclusive; Giardia kill: -4; IL-1B inflam inh: 7; TDP1 inh: 8%

What do the screens show for `COc1ccc(C(C#N)CC(=O)c2ccc3c(c2)OCO3)cc1OC` (stereo not given)?
DT40 TDP1 no CPT: -24%; DT40 TDP1 CPT: -19%; IL-1B inflam inh: -22

What do the screens show for `COc1cc2c3nnc(-c4ccc(F)cc4)c-3cn(Cc3cccc(F)c3)c2cc1OC`?
DT40 TDP1 no CPT: 2.6µM*; DT40 TDP1 CPT: 2.3µM*; ELG1 DNA repair: 0%; Giardia kill: -10; IL-1B inflam inh: -3; TDP1 inh: -3%

What do the screens show for `COc1ccc(NC(=O)c2cccc(Cn3cc(Br)cn3)c2)cn1`?
DT40 TDP1 no CPT: inconclusive; DT40 TDP1 CPT: inconclusive; ELG1 DNA repair: -11%; Giardia kill: -4; IL-1B inflam inh: 34; TDP1 inh: -3%

Results for CCOCCCNC(=S)Nc1cc(C)cc(C)c1 ?
DT40 TDP1 no CPT: -6%; DT40 TDP1 CPT: -14%; ELG1 DNA repair: -4%; Giardia kill: -13; IL-1B inflam inh: -5; TDP1 inh: -5%

How did O=C(C1CCC(CNc2nc(=S)[nH]c3ccccc23)CC1)N1CCN(c2ccc(F)cc2)CC1 (stereo not given) do in these assays?
DT40 TDP1 no CPT: 4.6µM*; DT40 TDP1 CPT: 2.6µM*; ELG1 DNA repair: 23µM*; Giardia kill: 6; IL-1B inflam inh: -72*; TDP1 inh: 8%

How did O=C(c1cn(-c2ccccc2)nc1-c1cccnc1)N1CCN(S(=O)(=O)c2cccc(F)c2)CC1 do in these assays?
DT40 TDP1 no CPT: inconclusive; DT40 TDP1 CPT: -24%; ELG1 DNA repair: inconclusive; Giardia kill: 8; IL-1B inflam inh: -9; TDP1 inh: 1%

How did COc1ccc(S(=O)(=O)Cc2ccc(C(=O)NC3CCC(C)CC3)o2)cc1 (stereo not given) do in these assays?
DT40 TDP1 no CPT: inconclusive; DT40 TDP1 CPT: -8%; ELG1 DNA repair: -2%; Giardia kill: 17; IL-1B inflam inh: -5; TDP1 inh: 6%

How did COc1ccc(NC(=O)Cn2c(=O)n(Cc3ccccc3Cl)c(=O)c3cc(OC)c(OC)cc32)cc1OC do in these assays?
DT40 TDP1 no CPT: -25%; DT40 TDP1 CPT: 3.3µM*; TDP1 inh: 2%

How did Cc1[nH]c2ccccc2c1/C=C/c1nc2ccccc2c(=O)[nH]1 do in these assays?
DT40 TDP1 no CPT: 10µM*; DT40 TDP1 CPT: inconclusive; ELG1 DNA repair: inconclusive; Giardia kill: -10; IL-1B inflam inh: -103*; TDP1 inh: 1%
